# PubChem BioAssay (NCI)
# Compounds without any hit were thinned out: in the full panel of roughly 83,000, 20% have a hit.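 96-well plates, one dose, 48 hours. Percent growth reported; active if below 10.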 Values without a mark were called inactive. Active and inactive are the calls of the source.
# What was measured:
# Test in all cases: NCI-60 one-dose screen, 48 h (100 = growth as untreated, 0 = no growth, -100 = all killed)
# Conditions in all cases: 10 µM unless noted
# T-47D breast = system: T-47D breast
# BT-549 breast = system: BT-549 breast
# MDA-MB-435 melanoma = system: MDA-MB-435 melanoma
# SW-620 colon = system: SW-620 colon
# MCF7 breast = system: MCF7 breast
# HCT-116 colon = system: HCT-116 colon
# HCC-2998 colon = system: HCC-2998 colon
# KM12 colon = system: KM12 colon
Compound,growth (T-47D breast),growth (BT-549 breast),growth (MDA-MB-435 melanoma),growth (SW-620 colon),growth (MCF7 breast),growth (HCT-116 colon),growth (HCC-2998 colon),growth (KM12 colon)
CCCCCCN(CCCCCC)c1ccc(/C=C2/SC(=O)NC2=O)c(C)c1,77.2%,98.3%,82.1%,88.6%,79.2%,63.7%,67.4%,80.3%
CCc1ccc(Oc2c(-c3ccc(OCc4ccc(Cl)cc4)cc3O)nn(C)c2C(F)(F)F)cc1,-8.15% (active),-12% (active),1.36% (active),7.28% (active),6.53% (active),-62.4% (active),12.8%,-5.25% (active)
COc1c(N2CC3CCCN(C(C)=O)C3C2)c(F)cc2c(=O)c(C(=O)N[C@H]3C(O)[C@@H](O)C(CO)O[C@H]3O)cn(C3CC3)c12 (stereo partly specified),99.9%,115%,105%,105%,101%,108%,115%,102%
COc1ccc(/C=C2\Oc3cc(OCCN4CCC(Cc5ccccc5)CC4)ccc3C2=O)cc1OC,60.7%,64.2%,76.5%,40.8%,49.2%,49%,-2.67% (active),68.2%
Cc1ccc(C(=O)NCCNc2nccc(-c3c(-c4cccc(F)c4)nc4sccn34)n2)cc1,42.4%,55.2%,41.6%,61.8%,27.2%,27%,64.2%,77.5%
Cc1nc(NC(=O)COc2ccc(/C=C3\Cc4ccc(Cl)cc4C3=O)cc2)sc1C,109%,328%,96.8%,107%,88.6%,109%,90.9%,119%
OC(c1ccccc1)C(NC(Cc1ccccc1)c1ccccc1)c1ccccc1 (stereo unspecified),73.6%,91.4%,97.9%,90%,104%,77.1%,96.1%,89.1%
COc1ccc(-c2[nH]ncc2-c2cc3c(c(OC)c2)OCC(=O)N3)cc1,27.2%,38.4%,-56.6% (active),12.6%,15.6%,13%,35.2%,23.1%
COc1ccc2c(c1)nc(NNC(=O)c1cnccn1)c1cccn12,22.4%,37.9%,33.7%,29.6%,10.7%,20.3%,49.7%,24.8%
COc1c(B(O)O)cc(F)cc1-c1nc2ccc3[nH]ncc3c2c2c1CCCC2,14%,-35.5% (active),16.4%,5.71% (active),4.26% (active),3.48% (active),5.31% (active),-3.54% (active)
CCOC(=O)Cn1c(=O)c2c(c3ccccc3n2C)n2nnc(-c3ccccc3)c12,104%,114%,113%,109%,75.1%,90%,109%,104%
NS(=O)(=O)c1ccc(N=Nc2ccc(-c3nn4cc(-c5ccccc5)nc4s3)cc2)cc1,87.6%,84.8%,101%,96.2%,94%,88.8%,104%,95.7%
O=C(CSc1nc2ccccc2[nH]1)Nc1cccc(Cl)c1,83.4%,103%,102%,95.7%,102%,-54.9% (active),103%,99.5%
CN(C)CCCNc1nc2ccccc2c2c(=O)c3cc(F)ccc3sc12,43.1%,100%,-79.7% (active),-51.4% (active),18.5%,-47% (active),-80.4% (active),3.81% (active)
COc1ccc2c(c1)C(C)Cc1c(ncnc1-n1c(C)nc3ccccc31)N2C (stereo unspecified),36.6%,51.7%,-30.7% (active),12%,15.4%,36.3%,41.3%,28.7%
O=c1c2cc(C(F)(F)F)ccc2sc2c(NCCCNCCO)nc3ccccc3c12,-6.02% (active),86.1%,-73% (active),-75.9% (active),-59.7% (active),-72.8% (active),-89.8% (active),-67.8% (active)
COc1ccc2sc3c(NCCCN(C)C)nc4ccccc4c3c(=O)c2c1,93.6%,69.4%,-46.9% (active),-77.2% (active),41.5%,-88.7% (active),-90.8% (active),-47.2% (active)
Cc1nc2nc(SCC(=O)O)[nH]c2c(=O)[nH]1,96.7%,97.2%,107%,98.5%,93.2%,104%,101%,105%
CN1C(=O)CNC(=O)[C@H](NC(=O)c2nc3ccccc3cc2O)CSSC[C@H]1C(=O)NCCc1nc2ccccc2cc1O,65.3%,79.4%,42.4%,34%,47.5%,80%,67.7%,30%
CCCC1CCC(O)(C(C)(O)C(=O)NC2C(=O)N3NCCCC3C(=O)N(O)C(C)C(=O)N3NCCCC3C(=O)N3NCC(O)CC3C(=O)NC(C)C(=O)OC2C(C)C)OC1CC (stereo unspecified),-77.8% (active),-67.3% (active),-74.6% (active),-97.3% (active),-83% (active),-57.2% (active),-93.6% (active),-88.5% (active)
COc1cc2cc(Oc3ccc(NC(=O)Nc4ccc(Cl)c(Cl)c4)cc3)c(C)nc2cc1OCCN1CCOCC1,75.1%,72.5%,91.8%,104%,60.1%,86.1%,116%,91.7%
CCCCN(C)N=Nc1ccc(C(N)=O)cc1,113%,112%,84.5%,104%,94%,107%,101%,107%
Fc1cc(-c2nnc3n2NC(=Nc2ccc(Cl)cc2)CS3)c(Cl)cc1Cl,79.2%,94.7%,64.2%,95.7%,86.9%,91.3%,75.3%,60.5%
CCCCCCCNC(=O)CCCNc1ncnc2c1ncn2-c1cccc(C(C)O)c1 (stereo unspecified),74.1%,93.5%,97.5%,101%,86.6%,104%,103%,95.6%
COc1cccc2nc3n(c12)C(c1c(F)cccc1F)SC3 (stereo unspecified),104%,108%,106%,106%,104%,93.8%,99.9%,100%
C=C1C(=O)O[C@H]2[C@H]1CC/C(COC(=O)CCSSCCC(=O)OC/C1=C/CC[C@@]3(C)O[C@H]3[C@H]3OC(=O)C(=C)[C@@H]3CC1)=C\CC[C@@]1(C)O[C@@H]21,-8.54% (active),-78.5% (active),10.8%,-77.7% (active),-49.4% (active),-90.2% (active),67%,51.6%
O=C(Oc1cccc2ccccc12)Oc1cccc2ccccc12,95.1%,98.9%,115%,110%,107%,107%,105%,97.3%
